SMILES strings stand for the structures. Among all 170,000 compounds or so, about 460 (0.27%) were called active. The full list was thinned out, with actives kept by preference. A number with no mark means an inactive call.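 Rule for the calls: active = inhibition above the plate cutoff, the mean inhibition of test wells on that plate plus 3 SD (cut at about 28% in these data); inactive = the rest.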

Sequence of Sphingosine 1-phosphate receptor 3 (Homo sapiens) (Q99500 whole entry, looked up): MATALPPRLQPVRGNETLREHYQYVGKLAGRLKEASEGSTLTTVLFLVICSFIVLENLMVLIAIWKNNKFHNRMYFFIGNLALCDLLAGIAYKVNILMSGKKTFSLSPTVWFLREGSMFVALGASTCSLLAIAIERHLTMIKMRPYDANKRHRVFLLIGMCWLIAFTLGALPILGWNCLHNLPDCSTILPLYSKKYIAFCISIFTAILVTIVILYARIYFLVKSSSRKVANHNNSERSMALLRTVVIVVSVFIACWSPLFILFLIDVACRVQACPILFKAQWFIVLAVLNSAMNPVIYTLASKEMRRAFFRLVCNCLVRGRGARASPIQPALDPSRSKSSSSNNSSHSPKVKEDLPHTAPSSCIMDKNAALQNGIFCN

The experiment concerns the target Sphingosine 1-phosphate receptor 3 (Homo sapiens) (UniProt Q99500). As to the kind of experiment: inhibition of S1P-stimulated S1P3 activation – cell-based, primary screen (AID 485).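 Note: cells challenged with S1P at its EC80 of 0.8 µM; blue over green emission ratio from cleaved BLA substrate after 4 h stimulation; 0% = S1P-stimulated wells and 100% = unstimulated DMSO-only wells.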 Conditions: CHO S1P3 NFAT-BLA reporter, FRET fluorescence, antagonist mode; at 4.98 µM; hits give high values.
For the compound `COc1ccccc1-n1c(SCC(=O)O)nc2sc3c(c2c1=O)CCC3`, the inhibition was -7.86%.
To `O=C(/C=C/c1ccc(Cl)cc1)Nc1ccc(S(=O)(=O)Nc2ncccn2)cc1` belongs -1.53%; to `CC(C)C(=O)Nc1ccc2oc(=O)ccc2c1`, -11.4%.
Next, `O=C(CSc1nc2ccccc2[nH]1)c1cccs1`: -5%; `CCOc1cc(NS(=O)(=O)c2ccc(OC)cc2)c(OCC)cc1NC(C)=O`: -10.8%; `O=C(Nc1ccccc1Cl)c1ccc2nsnc2c1`: 0.3%.
Regarding `COc1cc(OC)cc(/C(N)=N/O)c1`, the inhibition is 9.29%.
As for `COc1ccc(F)cc1S(=O)(=O)N1CCCCC1`, the inhibition was 17.2%.
With `CCN(CC)CCN(C(=O)c1ccc(N2C(=O)CCC2=O)cc1)c1nc2cc3c(cc2s1)OCO3`, the inhibition is -4.37%.
To `CCOC(=O)C1=C(c2ccccc2)NC(=S)NC1c1ccc(Cl)cc1` (centres undefined) belongs -1.74%; to `Cc1c(NC(=O)CSc2nnnn2-c2ccc(C(=O)O)cc2)c(=O)n(-c2ccccc2)n1C`, 7.84%; to `CCOC(=O)C1=C(C)NC(=O)NC1c1ccccc1` (centres undefined), -9.13%.
Next, `CCOc1cnc(-c2c(-c3ccccc3Cl)noc2C)o1`: -6.23%.
Next, `Cc1nn(-c2ccc([N+](=O)[O-])cc2)c(N)c1-c1ccccc1`: -7.46%; `CCN(CC(=O)Nc1cccc(S(N)(=O)=O)c1)Cc1nc2ccccc2c(=O)[nH]1`: 19.8%.
For the compound `CC1=NNC(=O)C1CC(=O)N/N=C/c1ccncc1` (centres undefined), the inhibition is -24.4%.
`Cc1ccc(-n2ncc3c(N4CCN(c5ccc(F)cc5)CC4)ncnc32)c(C)c1`: the inhibition is 27.2%.
Next, `C=CCOC(=O)C1=C(C)N=C2SCCC(=O)N2C1/C=C/c1ccccc1OC` (centres undefined): -1.87%; `COC(=O)N(NC(=O)C(O)(C(C)C)C(C)C)c1ccccc1`: 11%; `O=Cc1ccc(OCc2cn3ccccc3n2)cc1`: -13.1%.
Next, `CC1=CC2=NC(=O)/C(=C/c3coc4ccccc4c3=O)C(=N)N2O1`: -5.98%; `CSCCNCc1cn(-c2ccc(F)cc2F)nc1-c1ccccc1C`: -21.2%.
Next, `C[C@@H](NC(=O)OC(C)(C)C)c1nnc(S(=O)(=O)Cc2ccccc2)o1`: -3.71%; `Cc1cc(C)n(CC(C)NCc2c(C(=O)N3CCOCC3)nc3c(C)cccn23)n1` (centres undefined): 16%.
Turning to `COc1ccc(N=C(C)c2sc3ccccc3c2O)cc1`, the inhibition was 6.44%.
To `CC(C)N(Cc1ccccc1)C(=O)COC(=O)c1cnccn1` belongs -8.02%.
`Cc1nc(CNS(=O)(=O)c2cc([N+](=O)[O-])ccc2C)cs1`: the inhibition was 10.3%.
As to `CCCc1ccc(C(=O)[C@@H]2[C@@H](C(C)=O)N3c4ccc(F)cc4C=C[C@@H]3[C@@]23C(=O)Nc2ccccc23)cc1`, the inhibition is 3%.
As to `OC1CCCN(c2ncnc3c2nnn3Cc2c(F)cccc2Cl)C1` (centres undefined), the inhibition is -7.85%.
Next, `CS(=O)(=O)c1ccc2nc(NC(=O)c3ccc(N4CCCC4=O)cc3)sc2c1`: -4.82%; `Cc1cccc(C)c1N1CCN(S(=O)(=O)N2CCCCC2)CC1`: -28.1%.
To `O=C(N/N=C/c1coc2ccccc2c1=O)c1cc2ccccc2o1` belongs 30.4% (active); to `CC1C(=O)NC(=O)C1c1ccccc1` (centres undefined), 5.96%; to `Cc1c(/C=N\NC(=O)c2cc3ccccc3o2)c2ccccc2n1C`, 9.64%.
Consider `O=C(Nc1ccc(N2CCN(C(=O)c3ccccc3)CC2)c(Cl)c1)c1ncn[nH]1`, for which the inhibition is 7.3%.
Next, `O=C(O)c1ccccc1OCc1ccccc1Cl`: 8.64%.
Next, `CC1CCN(C(=S)c2cccc([N+](=O)[O-])c2)CC1`: -0.25%; `CCOC(=O)CC1C(=O)NCCN1C(=O)COc1ccc(Br)cc1C` (centres undefined): -25.1%.
Next, `COc1ccc(CS(=O)/C(Cl)=C(/Cl)C(=O)Nc2ccc(OC)nc2)cc1` (centres undefined): 56.4% (active); `Nc1nc(NCC2CCCO2)nc(Nc2ccccc2F)c1[N+](=O)[O-]` (centres undefined): 6.85%; `O=C(NCCc1c[nH]c2ccccc12)C(=O)NCC1CCCO1` (centres undefined): -20.2%.
For `Cn1c(S(=O)(=O)O)nc2ccccc21`, the inhibition was -12.4%.
Next, `CCOC(=O)CC1C(=O)NCCN1c1nc2c(C)cccn2c(=O)c1/C=C1\SC(=S)N(C(C)CC)C1=O` (centres undefined): 29.7% (active); `CCCN(c1ccc(C)cc1)c1nc(=O)c2cccnc2s1`: -4.79%; `CCN(CC)C(=O)C(=O)c1cn(CC(=O)NCc2ccc3c(c2)OCO3)c2ccccc12`: 1.34%.
To `NS(=O)(=O)c1ccc(CNC(=O)c2cnccn2)cc1` belongs -4%.
As for `O=C(Cn1cnc2cc([N+](=O)[O-])ccc2c1=O)NC(=O)NCc1ccccc1`, the inhibition is -4.47%.
With `CC(C)Oc1ccc(CCC(=O)NNC(=S)NCc2ccccc2)cc1`, the inhibition is 11.1%.
`Nc1cc(C(F)(F)F)ccc1N1CCOCC1`: the inhibition is 8.92%.
As for `CC(CNS(=O)(=O)c1ccc(Br)cc1)CN(C)C` (centres undefined), the inhibition was -2.53%.
For the compound `CCOC(=O)c1c(C)[nH]c(C2=NNC(=NC(C)COC)SC2)c1C` (centres undefined), the inhibition was -26%.
Next, `CCC(CC)c1nnc(NC(=O)c2nn(C)c(=O)c3ccccc23)s1`: -16.1%.
Next, `CCc1ccc(S(=O)(=O)NCC(O)COc2ccc(OC)cc2)cc1` (centres undefined): 11.9%.
To `Cc1ccc(NC(=O)NNC(=O)c2sccc2-n2cccc2)cc1` belongs 8.38%.
For the compound `C/C(CC(=O)Nc1cccc(C(F)(F)F)c1)=N\NC(=O)C(=O)NCC(C)C`, the inhibition was -5.61%.
Next, `CC(C)NC(=O)/C(C#N)=C\c1ccc(N(C)C)c(Br)c1`: -16.2%; `COc1ccccc1C(=O)NNC(=O)c1ccc(NC(=O)c2ccccc2)cc1`: -4.89%.
Turning to `O=[N+]([O-])c1ccc2[nH]c3c(c2c1)CCCC3O` (centres undefined), the inhibition was 12.7%.
To `CN1C(=O)/C(=N/OC(=O)c2ccccc2Br)c2ccccc21` belongs -12.3%.
Next, `Cc1ccc(CN(C)CC(=O)Nc2cccc([N+](=O)[O-])c2)o1`: -19.1%; `Cc1c(CN2CCCCC2)c(O)n(CCO)c(=O)c1C#N`: -12.4%.
On to `CN(C)CCCn1c(SCCN2C(=O)c3ccccc3C2=O)nc2ccccc2c1=O`, for which the inhibition was 5.65%.
For the compound `O=C(O)CC12CC3CC(C1)CC(n1ncc(NCc4ccc(F)cc4)c(Cl)c1=O)(C3)C2`, the inhibition was -16.8%.
Next, `CCN1/C(=C\c2ccc3ccccc3[n+]2CC)Sc2cc(C)ccc21`: 31.2% (active); `N#CCCCn1c(O)c(N=NC(=O)C(O)c2ccccc2)c2ccccc21` (centres undefined): 5.47%; `Cc1ccc(NC(=O)C/C(N)=N/O)cc1Cl`: -2.94%.
With `COc1ccc(Cc2cc(-c3ccc(F)cc3)n[nH]c2=O)cc1`, the inhibition was 16.1%.
With `CCc1ccc(Nc2nnc(SCC(=O)c3ccc4c(c3)NC(=O)CO4)s2)cc1`, the inhibition is -5.18%.
Consider `COc1cccc(OC)c1C(=O)NC(=S)NCc1ccco1`, for which the inhibition is -6.79%.
As to `O=C(NNC(=O)c1ccccc1[N+](=O)[O-])Nc1ccccc1C(F)(F)F`, the inhibition is -5.24%.
Turning to `Cn1c(C(=O)O)ccc1S(=O)(=O)N(Cc1ccccc1)Cc1ccccc1`, the inhibition is 3.65%.
To `COC(=O)CSc1nccc(-c2cccs2)n1` belongs -15.2%.
To `COc1ccc(-n2ncc3c(N4CCc5ccccc54)ncnc32)cc1` belongs 13.4%; to `CC(=O)Nc1cccc(C(=O)Nc2nc(C)cs2)c1`, -16.1%.
For the compound `O=C(c1cc(COc2c(F)cccc2F)on1)N1CCSCC1`, the inhibition is 10.4%.
Turning to `COc1cc2[nH]c(=O)n(Cc3ccc(C(=O)NC4CCN(Cc5ccccc5)CC4)cc3)c(=O)c2cc1OC`, the inhibition was -15.1%.
In the case of `CSc1ccc(CN(C)CC(=O)NCc2ccc(F)cc2)cc1`, the inhibition was 30.2% (active).
To `CCOC(=O)CN(C(=O)COc1nc(-c2ccccc2)cc(C)c1C#N)c1ccc(F)cc1` belongs -12.8%; to `CN(c1ccccc1)S(=O)(=O)c1ccc(Cl)c(C(=O)OCC(N)=O)c1`, -15.6%.
On to `COc1ccc(NC(=S)Nc2ccccc2Cl)cn1`, for which the inhibition is 4.46%.
For the compound `O=C(Nc1ccc(N2CCOCC2)nc1)c1c(F)cccc1F`, the inhibition is 6.79%.
To `O=C(Nc1cccc2c1N(C(=O)c1ccco1)CCC2)c1ccco1` belongs -8.57%; to `O=S1(=O)CC/C(=N\Nc2ccc(F)cc2)c2ccsc21`, 3.45%; to `Cc1ccc(NC(=O)CN(C)CC(=O)Nc2cccc(F)c2)cc1[N+](=O)[O-]`, 29.9% (active).
To `CCCCC(=O)NCc1ccc(F)cc1` belongs 6.82%.
As to `CCC(C)N(C(=O)COC(=O)C1C(C(=O)OC)=C(C)NC(C)=C1C(=O)OC)C1CCS(=O)(=O)C1` (centres undefined), the inhibition is -2.76%.
As to `O=C(NCCCNc1ccc([N+](=O)[O-])cc1Cl)c1ccccc1F`, the inhibition was -0.7%.
For `CC(=O)Nc1ccc(C(=O)/C=C/c2ccc[nH]2)cc1`, the inhibition was 0.84%.
In the case of `COc1ccc(C)cc1NC(=O)C(OC(=O)c1cccc(S(=O)(=O)N(C)c2ccccc2)c1)c1ccccc1` (centres undefined), the inhibition is -3.14%.
`COc1ccc(CN2C(=O)C(C)S/C2=N/N=C/c2ccco2)cc1` (centres undefined): the inhibition was -5.66%.
For the compound `O=C(N/N=C/c1cccc([N+](=O)[O-])c1)c1ccncc1`, the inhibition was -7.73%.
Turning to `O=C1c2ccccc2NC(c2ccccn2)N1NS(=O)(=O)c1ccccc1` (centres undefined), the inhibition is -20%.
Regarding `NS(=O)(=O)c1ccc(NC(=O)COC(=O)c2cc3ccccc3oc2=O)cc1`, the inhibition was 11.2%.
To `CCC(C)c1ccc(NC(=S)NCc2ccccn2)cc1` (centres undefined) belongs 6.58%.

What is called inhibition is the change of the read-out against control, counted positive when it falls.

These data come from PubChem BioAssay AID485 (The Scripps Research Institute Molecular Screening Center, 2006).
